# Experimental data from ChEMBL document CHEMBL2218924, “A broad activity screen in support of a chemogenomic map for kinase signalling research and drug discovery” (Biochem J, 2013).
# Molecular target: Serine/threonine-protein kinase 10 (Homo sapiens) (UniProt O94804)
# Settings: at 10 µM
# Sequence of Serine/threonine-protein kinase 10 (Homo sapiens) (O94804 whole entry, looked up): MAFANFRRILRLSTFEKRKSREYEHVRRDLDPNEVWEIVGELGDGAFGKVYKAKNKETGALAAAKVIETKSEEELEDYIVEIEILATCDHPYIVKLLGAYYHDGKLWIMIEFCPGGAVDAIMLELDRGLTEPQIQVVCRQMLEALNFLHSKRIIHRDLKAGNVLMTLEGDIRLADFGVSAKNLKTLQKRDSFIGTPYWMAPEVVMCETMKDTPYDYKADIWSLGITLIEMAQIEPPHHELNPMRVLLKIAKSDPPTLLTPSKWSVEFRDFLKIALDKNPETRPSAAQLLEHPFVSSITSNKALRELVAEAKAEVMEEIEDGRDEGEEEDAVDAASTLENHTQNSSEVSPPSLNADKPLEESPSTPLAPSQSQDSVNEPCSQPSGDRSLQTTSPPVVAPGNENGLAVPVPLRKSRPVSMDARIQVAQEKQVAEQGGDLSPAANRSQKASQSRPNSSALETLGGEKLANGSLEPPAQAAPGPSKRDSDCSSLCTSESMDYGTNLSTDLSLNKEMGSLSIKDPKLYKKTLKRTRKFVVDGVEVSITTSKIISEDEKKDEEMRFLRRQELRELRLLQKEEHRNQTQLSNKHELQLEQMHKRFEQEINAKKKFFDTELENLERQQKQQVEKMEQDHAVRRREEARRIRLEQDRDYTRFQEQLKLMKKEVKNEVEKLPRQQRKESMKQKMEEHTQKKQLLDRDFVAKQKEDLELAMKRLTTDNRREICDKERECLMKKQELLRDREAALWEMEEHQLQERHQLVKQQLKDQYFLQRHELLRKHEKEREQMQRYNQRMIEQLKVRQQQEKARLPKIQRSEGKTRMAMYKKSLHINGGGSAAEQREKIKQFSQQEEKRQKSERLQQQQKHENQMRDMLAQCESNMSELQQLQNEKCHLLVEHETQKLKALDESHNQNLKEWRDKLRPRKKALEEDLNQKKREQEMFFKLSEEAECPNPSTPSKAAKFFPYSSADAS
row,Compound,residual activity [%]
1,NC(=O)c1ccc2[nH]c(-c3ccc(Oc4ccc(Cl)cc4)cc3)nc2c1,58
2,Cc1nc(-c2ccccc2)c(-c2ccncc2)o1,105
3,CCOc1cc2ncnc(Nc3cccc(Br)c3)c2cc1OCC,10
4,CC(C)n1cnc2/c(=N/c3cccc(Cl)c3)nc(NCCO)[nH]c21,47
5,Nc1nc(Nc2ccc(S(N)(=O)=O)cc2)nn1C(=S)Nc1c(F)cccc1F,0
6,Cc1ccc(S(=O)(=O)/C=C/C#N)cc1,108
7,Ic1cccc(CSc2nnc(-c3ccncc3)o2)c1,95
8,O=C1NC(=O)c2c1c1c3ccccc3[nH]c1c1[nH]c3cc(Br)ccc3c21,95
9,O=C1NC(=O)/C(=C\c2ccc3nccnc3c2)S1,35
10,CCN(CC)CCCCN1c2ccccc2Oc2ccc(Cl)cc21,100
11,COc1cccc(-c2cc(=O)c3ccccc3o2)c1N,105
12,O=C1c2ccccc2-[n+]2ccc3c([nH]c4ccccc43)c21,90
13,Oc1ccc(-c2nc(-c3ccc(F)cc3)c(-c3ccncc3)[nH]2)cc1,59
14,Cc1nc2cc3nc(-c4cccs4)cnc3cc2n1C,99
15,COc1ccc(C(=O)Nc2sc3c(c2C(N)=O)CCCC3)cc1OC,87
16,Cn1cc(/C=C2\C(=O)Nc3ccc(S(N)(=O)=O)cc32)c2ccccc21,7
17,Nc1ccc2ncnc(NCCc3ccc(Oc4ccccc4)cc3)c2c1,75
18,CO[C@H]1C[C@@H]2CC[C@@H](C)[C@@](O)(O2)C(=O)C(=O)N2CCCC[C@H]2C(=O)O[C@H]([C@H](C)C[C@@H]2CC[C@@H](O)[C@H](OC)C2)CC(=O)[C@H](C)/C=C(\C)[C@@H](O)[C@@H](OC)C(=O)[C@H](C)C[C@H](C)/C=C/C=C/C=C/1C,90

row,Compound,residual activity [%]
1,CCC(=O)Nc1ccc2ncnc(Nc3cccc(Br)c3)c2c1,33
2,O=C(Nc1cccc(Nc2cc(Nc3cccc(C(F)(F)F)c3)ncn2)c1)C1CC1,57
3,O=[N+]([O-])c1ccc(-c2nc(-c3ccc(F)cc3)c(-c3ccncc3)[nH]2)cc1,108
4,O=c1c2ccccc2[nH]c(=S)n1CCN1CCC(=C(c2ccc(F)cc2)c2ccc(F)cc2)CC1,97
5,COc1cc2ncnc(Nc3ccc(NC(=O)c4ccccc4)cc3)c2cc1OC,33
6,COc1ccc(OC)c2c(=S)c3ccccc3[nH]c12,89
7,O=C(O)c1ccc2c3c1cccc3c(=O)n1c3ccccc3nc21,39
8,Cn1cnc2cc3c(Nc4cccc(Br)c4)ncnc3cc21,10
9,COc1ccc(S(=O)(=O)N(CCO)c2ccccc2CN(C)C/C=C/c2ccc(Cl)cc2)cc1,89
10,CNc1cc2c(Nc3cccc(Br)c3)ncnc2cn1,10
11,COc1cc2ncnc(N3CCN(C(=O)Nc4ccc(Oc5ccccc5)cc4)CC3)c2cc1OC,85
12,O=C(Nc1cccc(Nc2nccc(Nc3cccc(C(F)(F)F)c3)n2)c1)C1CC1,44
13,c1ccc(-c2n[nH]cc2-c2ccnc3ccccc23)nc1,93
14,O=c1cc(-c2cccc3c2Sc2ccccc2S3)oc(N2CCOCC2)c1,101
15,O=Nc1c(-c2c(O)[nH]c3ccccc23)[nH]c2ccccc12,71
16,Nc1n[nH]c2nnc(-c3c(-c4ccccc4)nn4ccccc34)cc12,29
17,CC(=O)O/N=C1\C(=C2\C(=O)Nc3cc(Br)ccc32)Nc2ccccc21,46

# Molecular target: Tyrosine-protein kinase Lck (Homo sapiens) (UniProt P06239)
# Sequence (P06239 2-509 limits assumed): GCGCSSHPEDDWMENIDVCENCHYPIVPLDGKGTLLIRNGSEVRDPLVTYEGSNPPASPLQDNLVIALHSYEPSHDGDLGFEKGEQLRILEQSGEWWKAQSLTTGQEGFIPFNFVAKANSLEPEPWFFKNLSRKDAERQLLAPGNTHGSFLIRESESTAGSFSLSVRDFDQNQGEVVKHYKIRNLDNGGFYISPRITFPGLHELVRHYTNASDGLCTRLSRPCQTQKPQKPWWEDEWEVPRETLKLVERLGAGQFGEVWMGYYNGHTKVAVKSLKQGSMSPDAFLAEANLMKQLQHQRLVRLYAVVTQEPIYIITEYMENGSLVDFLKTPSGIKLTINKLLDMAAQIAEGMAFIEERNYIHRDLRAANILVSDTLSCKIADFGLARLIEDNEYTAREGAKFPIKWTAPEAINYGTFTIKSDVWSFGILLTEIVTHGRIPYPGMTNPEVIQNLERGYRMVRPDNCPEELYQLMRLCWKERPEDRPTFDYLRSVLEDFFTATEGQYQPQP
# Settings: at 1 µM
row,Compound,residual activity [%]
1,NC(=O)c1ccc2[nH]c(-c3ccc(Oc4ccc(Cl)cc4)cc3)nc2c1,83
2,Cc1nc(-c2ccccc2)c(-c2ccncc2)o1,92
3,CCOc1cc2ncnc(Nc3cccc(Br)c3)c2cc1OCC,39
4,CC(C)n1cnc2/c(=N/c3cccc(Cl)c3)nc(NCCO)[nH]c21,48
5,Nc1nc(Nc2ccc(S(N)(=O)=O)cc2)nn1C(=S)Nc1c(F)cccc1F,4
6,Cc1ccc(S(=O)(=O)/C=C/C#N)cc1,96
7,Ic1cccc(CSc2nnc(-c3ccncc3)o2)c1,58
8,O=C1NC(=O)c2c1c1c3ccccc3[nH]c1c1[nH]c3cc(Br)ccc3c21,79
9,O=C1NC(=O)/C(=C\c2ccc3nccnc3c2)S1,108
10,CCN(CC)CCCCN1c2ccccc2Oc2ccc(Cl)cc21,84
11,COc1cccc(-c2cc(=O)c3ccccc3o2)c1N,85
12,O=C1c2ccccc2-[n+]2ccc3c([nH]c4ccccc43)c21,85
13,Oc1ccc(-c2nc(-c3ccc(F)cc3)c(-c3ccncc3)[nH]2)cc1,61
14,Cc1nc2cc3nc(-c4cccs4)cnc3cc2n1C,112
15,COc1ccc(C(=O)Nc2sc3c(c2C(N)=O)CCCC3)cc1OC,100
16,Cn1cc(/C=C2\C(=O)Nc3ccc(S(N)(=O)=O)cc32)c2ccccc21,20
17,Nc1ccc2ncnc(NCCc3ccc(Oc4ccccc4)cc3)c2c1,76
18,CO[C@H]1C[C@@H]2CC[C@@H](C)[C@@](O)(O2)C(=O)C(=O)N2CCCC[C@H]2C(=O)O[C@H]([C@H](C)C[C@@H]2CC[C@@H](O)[C@H](OC)C2)CC(=O)[C@H](C)/C=C(\C)[C@@H](O)[C@@H](OC)C(=O)[C@H](C)C[C@H](C)/C=C/C=C/C=C/1C,121

row,Compound,residual activity [%]
1,CCC(=O)Nc1ccc2ncnc(Nc3cccc(Br)c3)c2c1,79
2,O=C(Nc1cccc(Nc2cc(Nc3cccc(C(F)(F)F)c3)ncn2)c1)C1CC1,72
3,O=[N+]([O-])c1ccc(-c2nc(-c3ccc(F)cc3)c(-c3ccncc3)[nH]2)cc1,71
4,O=c1c2ccccc2[nH]c(=S)n1CCN1CCC(=C(c2ccc(F)cc2)c2ccc(F)cc2)CC1,144
5,COc1cc2ncnc(Nc3ccc(NC(=O)c4ccccc4)cc3)c2cc1OC,70
6,COc1ccc(OC)c2c(=S)c3ccccc3[nH]c12,101
7,O=C(O)c1ccc2c3c1cccc3c(=O)n1c3ccccc3nc21,83
8,Cn1cnc2cc3c(Nc4cccc(Br)c4)ncnc3cc21,42
9,COc1ccc(S(=O)(=O)N(CCO)c2ccccc2CN(C)C/C=C/c2ccc(Cl)cc2)cc1,80
10,CNc1cc2c(Nc3cccc(Br)c3)ncnc2cn1,87
11,COc1cc2ncnc(N3CCN(C(=O)Nc4ccc(Oc5ccccc5)cc4)CC3)c2cc1OC,98
12,O=C(Nc1cccc(Nc2nccc(Nc3cccc(C(F)(F)F)c3)n2)c1)C1CC1,73
13,c1ccc(-c2n[nH]cc2-c2ccnc3ccccc23)nc1,123
14,O=c1cc(-c2cccc3c2Sc2ccccc2S3)oc(N2CCOCC2)c1,103
15,O=Nc1c(-c2c(O)[nH]c3ccccc23)[nH]c2ccccc12,13
16,Nc1n[nH]c2nnc(-c3c(-c4ccccc4)nn4ccccc34)cc12,88
17,CC(=O)O/N=C1\C(=C2\C(=O)Nc3cc(Br)ccc32)Nc2ccccc21,16
